{"source": "PubChem BioAssay (EPA / NIEHS)", "note": "Inconclusive results are not listed. Calls of active or inactive are those of the source. The calls were made as follows: active = hit-call score of the fitted dose curve at least 0.9, where 1 is the maximum; inconclusive = response in the unintended direction; inactive = score below 0.9.", "data": [{"target": "human Neurokinin, NK2 Receptor, TACR2 (gene 6865) (UniProt P21452)", "sequence (P21452 whole entry, looked up)": "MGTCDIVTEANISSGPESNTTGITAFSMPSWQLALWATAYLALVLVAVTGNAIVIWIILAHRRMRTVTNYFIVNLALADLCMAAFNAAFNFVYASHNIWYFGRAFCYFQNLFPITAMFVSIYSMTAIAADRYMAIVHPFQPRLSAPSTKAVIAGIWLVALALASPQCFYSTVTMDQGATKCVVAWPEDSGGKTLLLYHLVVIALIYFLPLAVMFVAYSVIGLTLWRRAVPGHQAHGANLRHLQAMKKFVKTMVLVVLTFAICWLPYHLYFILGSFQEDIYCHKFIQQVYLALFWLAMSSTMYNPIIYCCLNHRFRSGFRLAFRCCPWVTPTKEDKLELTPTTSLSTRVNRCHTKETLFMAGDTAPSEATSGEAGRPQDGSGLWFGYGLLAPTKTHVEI", "assay": "NVS_GPCR_hNK2: NovaScreen (NVS) G Protein-Coupled Receptor Assay for human Neurokinin, NK2 Receptor (AID 2283278);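 also: actives reduce bound radioligand signal relative to DMSO baseline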", "how_it_was_run": "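Test chemicals displace a radioligand from receptor prepared from CHO cells in a cell-free format, read after 4 hours by scintillation counting on filters. Screening starts at 25 uM in duplicate, and active chemicals then go to concentration series.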", "values": [{"smiles": "O=C1OC2(c3cc(Br)c(O)c(Br)c3Oc3c2cc(Br)c(O)c3Br)c2c(Cl)c(Cl)c(Cl)c(Cl)c21", "AC50": "1.27 µM (active)"}, {"smiles": "S=C(S)NCCNC(=S)S", "AC50": "3.54 µM (active)"}, {"smiles": "O=C=NC1CCC(CC2CCC(N=C=O)CC2)CC1", "note": "(stereo not given)", "outcome": "inactive"}]}, {"target": "human Thromboxane A2 Receptor (TXA2), TBXA2R (gene 6915) (UniProt P21731)", "sequence (P21731 whole entry, looked up)": "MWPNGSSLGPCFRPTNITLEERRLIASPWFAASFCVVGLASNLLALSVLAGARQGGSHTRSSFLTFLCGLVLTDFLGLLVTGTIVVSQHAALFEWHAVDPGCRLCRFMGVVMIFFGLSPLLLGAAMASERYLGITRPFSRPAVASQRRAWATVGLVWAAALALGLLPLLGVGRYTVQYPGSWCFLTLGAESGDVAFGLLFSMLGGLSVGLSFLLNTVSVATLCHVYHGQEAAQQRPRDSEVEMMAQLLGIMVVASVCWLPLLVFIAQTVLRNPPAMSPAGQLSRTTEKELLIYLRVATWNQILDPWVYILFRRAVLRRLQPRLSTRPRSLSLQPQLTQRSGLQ", "assay": "NVS_GPCR_hTXA2: NovaScreen (NVS) G Protein-Coupled Receptor Assay for human Thromboxane A2 Receptor (TXA2) (AID 2283282);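 also: actives reduce bound radioligand signal relative to DMSO baseline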", "method": "NVS_GPCR_hTXA2 is a biochemical, single-readout assay that uses extracted gene-proteins from Human platelets in a cell-free assay. Measurements were taken 1 hour after chemical dosing in a 96-well plate.NVS_GPCR_hTXA2 is one of one assay component(s) measured or calculated from the NVS_GPCR_hTXA2 assay. It is designed to make measurements of radioligand binding, a form of binding reporter, as detected with scintillation counting signals by Filter-based radiodetection technology.Data from the assay component NVS_GPCR_hTXA2 was analyzed into 1 assay endpoint. This assay endpoint, NVS_GPCR_hTXA2, was analyzed in the positive analysis fitting direction relative to DMSO as the negative control and baseline of activity. Using a type of binding reporter, loss-of-signal activity can be used to understand changes in the binding as they relate to the gene TBXA2R. Furthermore, this assay endpoint can be referred to as a primary readout, because the performed assay has only produced 1 assay endpoint. To generalize the intended target to other relatable targets, this assay endpoint is annotated to the gpcr intended target family, where the subfamily is rhodopsin-like receptor.\nBinding assays used specific radioligands (tritiated, iodinated) with non-radioactive competitive displacement ligands in agonist or antagonist protocols (as indicated) and various reference compounds and inhibitors to titrate specific binding to receptors and transporters. Most enzyme assays (CYPs, kinases, phosphatases, proteases, HDACs) used recombinant protein and specific substrates (fluorescence mostly, some colorimetric and radioactive) and inhibitors, followed by a biochemical separation of substrate and product. All assays for the biochemical HTS were initially run in duplicate at a single concentration (10 uM for CYP450 assays and 25 uM for all others). […] Each assay was run with positive and negative controls, and concurrent controls on every plate. The follow-up (secondary) screen tested active chemical-pairs in concentration series, as well as a few additional assays not tested in the primary screen, some selected negative inactives, and several cases re-run in the concentration series for confirmatory purposes.", "values": [{"smiles": "BrC1CCC(Br)C(Br)CCC(Br)C(Br)CCC1Br", "note": "(stereo not given)", "AC50": "11.1 µM (active)"}, {"smiles": "CCCCCCCCCC=O", "outcome": "inactive"}, {"smiles": "O=C1CCc2ccccc2O1", "outcome": "inactive"}, {"smiles": "CN(CCOc1ccc(CC2SC(=O)NC2=O)cc1)c1ccccn1", "note": "(stereo not given)", "AC50": "1.45 µM (active)"}, {"smiles": "CCCCCCCCC=O", "outcome": "inactive"}, {"smiles": "CCCCOCCOCCOCCOCCO", "outcome": "inactive"}]}, {"target": "human Opioid Receptor Mu (Opiate Mu), OPRM1 (gene 4988) (UniProt P35372)", "sequence (P35372 whole entry, looked up)": "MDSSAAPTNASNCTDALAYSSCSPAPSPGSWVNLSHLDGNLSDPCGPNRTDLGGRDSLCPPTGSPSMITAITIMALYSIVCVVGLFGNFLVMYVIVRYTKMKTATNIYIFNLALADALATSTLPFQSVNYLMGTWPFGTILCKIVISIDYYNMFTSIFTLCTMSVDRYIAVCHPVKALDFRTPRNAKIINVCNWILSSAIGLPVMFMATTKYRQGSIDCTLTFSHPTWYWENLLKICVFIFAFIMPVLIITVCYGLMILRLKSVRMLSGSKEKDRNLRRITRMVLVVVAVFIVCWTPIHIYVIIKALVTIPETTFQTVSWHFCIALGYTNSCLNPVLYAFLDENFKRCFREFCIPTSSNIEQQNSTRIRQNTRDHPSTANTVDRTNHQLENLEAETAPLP", "assay": "NVS_GPCR_hOpiate_mu: NovaScreen (NVS) G Protein-Coupled Receptor Assay for human Opioid Receptor Mu (Opiate Mu) (AID 2283290);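 also: hits lower bound tracer signal versus DMSO meaning displacement of the ligand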", "how_it_was_run": "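Here, radioligand binding to CHO-extracted receptor was measured after 2.5 h using filter-based scintillation detection. Initial single-concentration screening used 25 uM in duplicate with plate controls; confirmed actives went to concentration-response testing.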", "values": [{"smiles": "COc1cc2ncnc(Nc3cccc(Cl)c3)c2cc1OC", "AC50": "4.36 µM (active)"}, {"smiles": "CCCOCC(C)O", "note": "(stereo not given)", "AC50": "14.8 µM (active)"}, {"smiles": "Cc1ccc2sc3cccc(C)c3c2c1", "outcome": "inactive"}, {"smiles": "O=C1OC2(c3cc(Br)c(O)c(Br)c3Oc3c2cc(Br)c(O)c3Br)c2c(Cl)c(Cl)c(Cl)c(Cl)c21", "AC50": "0.0961 µM (active)"}, {"smiles": "Nc1cc([N+](=O)[O-])ccc1Cl", "outcome": "inactive"}, {"smiles": "CCc1c(C)cc(N)c(CC)c1N", "AC50": "13 µM (active)"}]}]}
